Our source for the activation values is PubChem BioAssay AID743287 (Broad Institute, 2014).

The campaign covered roughly 370,000 compounds. About 2,300 (0.62%) were called active. This excerpt belongs to a sample that is enriched for actives. Values without a mark were called inactive.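 Rule for the calls: active = lowest replicate activation of at least 40%, so every replicate reaches that level; inactive = the rest.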

A short description of this assay: primary screen for activators of insulin secretion dependent on glucose, INS-1E cells, GLuc reporter luminescence (AID 743287).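 Note: 0% = median of neutral control wells and 100% = median of IBMX positive control wells.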 The note with it: INS-1E GLuc reporter insulin secretion, 2-3 h, at 16.6 µM, hits give high values.
As to `COc1ccc(C(=O)Nc2ccc(C3(C#N)CCCC3)cc2)cc1OC`, the activation is -6.21%.
To `CCCc1cc(=O)oc2c(C)c(OCC(=O)NCc3ccccn3)ccc12` belongs 11.9%; to `COc1ccc2c3c(n(C)c2c1)[C@H](CO)N(Cc1ccccc1)CC31CCN(C)CC1`, 15.2%.
In the case of `COc1ccc(-c2ccccc2C2Cc3nnccc3CN2C(=O)Nc2ccccc2)cc1` (configuration not stated) it was 60.4% (active); in that of `Cc1ccnc(NS(=O)(=O)c2ccc(NC(=O)c3oc4ccc(F)cc4c3C)cc2)n1`, 17.6%; in that of `CNC[C@H]1Oc2ccc(NS(=O)(=O)c3ccccc3)cc2CC(=O)N([C@H](C)CO)C[C@@H]1C`, 3.16%.
To `CO[C@@H]1CN(C)C(=O)c2cc(NC(=O)c3cccc(Oc4ccccc4)c3)ccc2OC[C@H](C)NC[C@@H]1C` belongs -6.99%; to `COc1ccc(S(=O)(=O)N(C)CC(=O)Nc2ccc3c(c2)OCCO3)cc1OC`, 79.4% (active).
As to `CC1CN(Cc2ccco2)C(=S)N(c2ccccc2)C1=O` (configuration not stated), the activation is 10.7%.
In the case of `O=C(Nc1ccccc1F)N[C@H]1C=C[C@H](CC(=O)N2CCCCC2)O[C@H]1CO` it was -5.96%.
In the case of `COc1ccc(CCNC(=O)CCn2c(=O)oc3ccccc32)cc1OC` it was 49.9%.
In the case of `Cc1ccc(-c2cc(C(=O)Nc3nn[nH]n3)c3ccccc3n2)c(C)c1` it was 63.4% (active); in that of `CN1C(=O)c2cc(NS(C)(=O)=O)ccc2OC[C@H]2O[C@H](CC(=O)NCc3ccccc3)CC[C@H]21`, 4.81%; in that of `CN1C(=O)c2cc(NC(=O)Cc3ccccc3)ccc2OC[C@H]2O[C@H](CC(=O)NCc3ccc(Cl)cc3)CC[C@H]21`, -7.02%.
Regarding `C=CCNc1nc(N)c([N+](=O)[O-])c(NC2CCCCC2)n1`, the activation was 20.2%.
Turning to `O=C(O)CCCN1C(=O)C2C3c4ccccc4C(c4ccccc43)[C@@H]2C1=O` (some centres not stated), the activation was 45.1% (active).
To `COc1ccc(S(=O)(=O)N(C)C)cc1NC(=O)COC(=O)c1n[nH]c2ccccc12` belongs -5.72%; to `CO[C@@H]1CN(C)C(=O)c2ccc(NS(C)(=O)=O)cc2OC[C@@H](C)N(C(=O)CC2CC2)C[C@@H]1C`, -7.78%; to `COc1ccc(CN2[C@@H](CO)[C@@H]3c4ccccc4N(C(=O)Nc4ccccc4)C[C@@H]32)cc1`, -18.4%.
In the case of `CN(C)CCNC(=O)c1cccc(-c2cnc3c(NC=O)cc(-c4cccc(C(F)(F)F)c4)cn23)c1` it was 52.7% (active); in that of `COCCCNC(=S)N(Cc1ccccc1)Cc1ccc(F)cc1`, -5.03%.
In the case of `CCn1c(SCC(=O)Nc2cccc(F)c2)nnc1-c1cc2cc(Br)ccc2o1` it was 85.4% (active).
In the case of `Cc1ccc(S(=O)(=O)N(C)C[C@@H]2Oc3ccc(NC(=O)C4CCCCC4)cc3CC(=O)N([C@@H](C)CO)C[C@H]2C)cc1`, the activation was -11.4%.
To `COc1ccc(-c2nn3c(-c4ccccc4)nnc3s2)cc1OC` belongs 140% (active); to `COc1ccc(S(=O)(=O)N2CCOCC2)cc1NC(=O)CSc1ncnc2ccccc12`, 14.3%; to `O=C(CC(c1ccccc1)c1cc(Cl)ccc1O)NCCN1CCOCC1` (configuration not stated), -15%.
In the case of `CCSc1ncnc2c(C#N)c3n(c12)CCCCC3` it was 47.4% (active); in that of `CN(C)C(=O)c1ccc(-c2ccc(C3[C@@H]4CN(C(=O)Nc5ccccc5)C[C@H]3N4)cc2)cc1` (some centres not stated), -5.33%.
To `O=C(Nc1ccc(CN2CCOCC2)cc1)c1cc(Cl)ccc1Cl` belongs -0.035%.
As for `O=C(COC(=O)Cn1cnc2ccccc21)Nc1cccc2c1C(=O)c1ccccc1C2=O`, the activation was 4.13%.
In the case of `Cc1noc(C)c1NC(=O)N(C)C[C@@H]1Oc2c(NC(=O)CCCCCC(=O)Nc3ccccc3N)cccc2C(=O)N([C@H](C)CO)C[C@@H]1C` it was -5.82%; in that of `CN(CCc1cnn(C)c1)Cc1cn(C)nc1-c1ccccc1F`, -1.92%.
In the case of `C[C@H](CO)N1C[C@H](C)[C@H](CN(C)S(=O)(=O)c2ccccc2)Oc2ccc(NC(=O)Cn3cnnn3)cc2C1=O` it was 12.8%.
To `COc1ccc(C#Cc2cnc3c(c2)C(=O)N([C@H](C)CO)C[C@@H](C)[C@H](CN(C)C(=O)Nc2cccc(OC)c2)O3)cc1` belongs 6.97%; to `Clc1ccc(Cl)c(Oc2ccc(Oc3nc(Cl)ccc3Cl)cc2)n1`, 43.2% (active).
Consider `CC(C)CC#Cc1ccc([C@@H]2[C@@H](CO)N3C(=O)CN(C(=O)c4cnccn4)C[C@@H]23)cc1`, for which the activation is 25.5%.
To `CC(=O)N1CCc2c(sc(NC(=O)CCS(=O)(=O)c3ccc(C)cc3)c2C(N)=O)C1` belongs 4.75%.
In the case of `CCCc1cc(=O)n2[nH]c(C)c(-c3ccc(Cl)cc3)c2n1` it was 43.7% (active); in that of `C[C@@H]1CCCCO[C@@H](CN(C)C(=O)CCCN(C)C)[C@@H](C)CN([C@H](C)CO)C(=O)c2cc(NC(=O)CCCN(C)C)ccc2O1`, 12.7%.
To `C=CCSc1nc(N)cc(=O)[nH]1` belongs 18%; to `COc1cccc(C#Cc2cnc3c(c2)C(=O)N([C@H](C)CO)C[C@@H](C)[C@@H](CN(C)C(=O)C2CCC2)O3)c1`, -5.49%.
For the compound `CC(=O)Nc1ccc(NC(=O)C2CCCN2S(=O)(=O)c2cccc(C(F)(F)F)c2)cc1` (configuration not stated), the activation is -4.8%.
In the case of `O=C(C[C@H]1CC[C@H]2[C@@H](COC[C@@H](O)CN2S(=O)(=O)c2ccc(Cl)cc2)O1)NCCN1CCCCC1` it was 17.3%; in that of `CCOC(=O)c1sc2nc(C)[nH]c(=O)c2c1C`, 49.9% (active); in that of `C[C@H](CO)N1C[C@H](C)[C@@H](CN(C)C(=O)C2CC2)Oc2ncc(C#CC(C)(C)O)cc2C1=O`, 3.22%.
Regarding `COc1ccccc1NC(=O)N1CCCCN2[C@@H](CO)[C@@H](c3ccc(C#Cc4ccccc4)cc3)[C@@H]2C1`, the activation was -22.8%.
To `CCN(CCO)C(=S)Nc1cc(C(=O)OC)ccc1C(=O)OC` belongs 18%; to `CCSc1ccccc1C(=O)Nc1ccc2c(c1)OCO2`, -1.24%.
With `Cc1noc(C)c1NC(=O)Nc1ccc2c(c1)CC(=O)N([C@@H](C)CO)C[C@H](C)[C@@H](CN(C)C(=O)Nc1ccc3c(c1)OCO3)O2`, the activation was 5.38%.
To `C[C@H]1CCCCO[C@@H](CN(C)Cc2ccc3c(c2)OCO3)[C@@H](C)CN([C@@H](C)CO)C(=O)c2cc(NS(=O)(=O)c3ccc(F)cc3)ccc2O1` belongs -26%; to `COc1ccc(NC(=O)CN(C)S(=O)(=O)c2ccccc2)cc1OC`, 8.5%; to `COCC(=O)Nc1ccc2c(c1)OC[C@@H](C)N(Cc1ccccc1C(=O)O)C[C@@H](C)[C@H](OC)CN(C)C2=O`, 4.87%.
To `C/C=C/c1ccc([C@@H]2[C@@H](CN(C)C(C)=O)N(C(=O)C3CC3)[C@H]2CO)cc1` belongs -3.3%; to `C[C@H](CO)N1C[C@H](C)[C@@H](CN(C)C(=O)Nc2cc(F)ccc2F)Oc2cc(C#CC3CC3)ccc2S1(=O)=O`, -8.09%.
In the case of `COc1ccc(C(=O)OCC(=O)Nc2cccc(C(C)=O)c2)cc1OC` it was 67.3% (active); in that of `CCCNC(=O)N1CCC2(CC1)CN(C(=O)c1cccnc1)[C@@H](CO)c1[nH]c3cc(OC)ccc3c12`, 20.9%; in that of `O=C(c1cnccn1)N1CC(=O)N2[C@H](C1)[C@@H](c1ccc(C3=CCCCC3)cc1)[C@@H]2CO`, -9.9%.
For the compound `COC(=O)C1=C(C)N(Cc2ccc(F)cc2)C(=S)NC1c1cccc(Cl)c1` (configuration not stated), the activation was -20.6%.
In the case of `NC[C@H](Cc1ccccc1)NCCc1cc(C(F)(F)F)cc(C(F)(F)F)c1` it was 143% (active).
On to `COc1ccc(C2OCC3(CO2)SC(=O)NC3=O)cc1OC` (configuration not stated), for which the activation was 21.8%.
Consider `Cc1ccc(C)c(NC(=O)C2CCCN2C(=O)OC(C)(C)C)c1` (configuration not stated), for which the activation was -3.08%.
To `C[C@@H]1CN([C@H](C)CO)C(=O)c2cc(NS(=O)(=O)c3cccs3)ccc2O[C@@H](C)CCCCO[C@@H]1CN(C)C(=O)c1ccncc1` belongs -1.55%; to `CCCc1nc(-c2cc3cc(C)ccc3[nH]c2=O)no1`, 43.8% (active).
In the case of `COc1cccc(CNC(=O)[C@@H]2[C@@H](CO)[C@@H]3Cn4c(ccc(-c5cccnc5)c4=O)[C@@H]3N2C)c1` it was -0.31%; in that of `O=C(COc1ccccc1O)NC1CCCC1`, 11.6%; in that of `O=C(C[C@H]1CC[C@H](NC(=O)CCN2CCCCC2)[C@@H](CO)O1)Nc1ccccc1`, 33.8%.
To `N#C[C@H]1[C@H](c2ccccc2)[C@@H](CO)N1C(=O)c1cccnc1` belongs 1.43%; to `CCCNC(=O)N1CC(=O)N2[C@H](CO)[C@H](c3ccc(C#Cc4cccc(OC)c4)cc3)[C@H]2C1`, -24.3%.
As to `CCC(=O)N1C[C@@H](C)[C@H](OC)CN(C)C(=O)c2ccc(NC(=O)C3CCOCC3)cc2OC[C@@H]1C`, the activation was 8.65%.
In the case of `COC(=O)c1c(C)oc(C)c1S(=O)(=O)Nc1ccc(C(C)C)cc1` it was 52.6% (active).
In the case of `C=CCc1cccc2cc(C(=O)Nc3ccc(NC(C)=O)cc3)c(=O)oc12` it was 6.64%.
With `C=CCn1c(SCc2ccccc2)nc2c1c(=O)[nH]c(=O)n2C`, the activation is 52% (active).
To `COc1ccc(CN(C)Cc2nc3cc(OC)c(OC)cc3c(=O)[nH]2)c(OC)c1` belongs -31.6%; to `O=C(Nc1ccc(C(F)(F)F)cc1)N[C@@H]1CC[C@H](CC(=O)N2CCCCC2)O[C@H]1CO`, -5.98%; to `O=C(/C=C/c1ccc(Cl)cc1)Nc1ccc(Br)cn1`, 3.4%.
To `COc1cccc(NC(=O)N[C@H]2C=C[C@@H](CC(=O)Nc3ccc(-c4ccccc4)cc3)O[C@@H]2CO)c1` belongs 58.9%.
To `COc1ccc(NC(=O)Nc2cccc3c2O[C@H](CN(C)Cc2ccncc2)[C@@H](C)CN([C@@H](C)CO)C3=O)cc1` belongs 3.69%; to `CCCCc1nc(NCc2ccccc2)c(C#N)c2c1CCCC2`, -17.4%.
On to `O=C(C1CCCC1)N1CC2(C1)[C@H](c1ccccc1)[C@H](CO)N2CCC(F)(F)F`, for which the activation is -20.6%.
In the case of `CCOc1ccc(CCNC(=O)COC(=O)C2CCN(S(=O)(=O)c3ccccc3)CC2)cc1OCC`, the activation is 22%.
Consider `COc1ccc(CCNC(=O)NS(=O)(=O)c2ccc(C)cc2)cc1OC`, for which the activation was 58.1% (active).
To `CCn1c(C)cc(=O)cc1-c1ccc(Cl)cc1` belongs 9.35%; to `Cc1ccc(S(=O)(=O)N(C)C[C@H]2Oc3c(NS(=O)(=O)c4ccc(Cl)cc4)cccc3C(=O)N([C@H](C)CO)C[C@@H]2C)cc1`, 11.6%.
To `COc1ccc(S(=O)(=O)N2CCOCC2)cc1NC(=O)COc1ccccc1` belongs 43.9% (active); to `CCC(=O)N1CCC2(CC1)CN(Cc1cccc(OC)c1)[C@@H](CO)c1[nH]c3cc(OC)ccc3c12`, 5.34%.
To `COc1ccc(CNC(=O)COC(=O)c2ccc(C)c(S(=O)(=O)N3CCOCC3)c2)cc1OC` belongs 16.8%; to `CCOC(=O)C1(Cc2cccc(OC)c2)CCN(C(C)COC)CC1` (configuration not stated), 5.01%.
